Compounds with a hit are over-represented: about 4% of the library has one in this group of screens.
697 NFkB inh = lowers PMA/ionomycin-induced NF-kB signal in 697 B cells; actives 0.33% (n = 330,000); AID 435022; inhibition, % at 4 µM; 697 B-cell NF-kB luciferase reporter, 16 h; in the data active = inhibition above about 35%
Beta apoptosis = beta cell apoptosis inhibition; INS-1E cytokine-induced death, ATP luminescence, 48 h; percent of positive-control rescue, neutral wells zero; protection from apoptosis, % (concentration not given with the values); actives 0.8% (n = 300,000); AID 435005;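 active = Every replicate reaches about 75%, or at least half do and their mean reaches it too, limit read from the data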;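 note: 0% = cytokine-treated negative control wells and 100% = positive control rescue; higher means more ATP so stronger rescue from cytokine killing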
Mdm2 MdmX PPI = inhibitors of human Mdm2/MdmX interaction; O15151+Q00987; SaOS-2 split-luciferase Mdm2/MdmX complementation, luminescence; inhibition, % at 8 µM; actives 3% (n = 330,000); AID 485346;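 active = inhibition of at least 50% at 8 µM in the primary screen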
Jurkat NFkB inh = inhibitors of the PMA/ionomycin-induced NF-kB reporter in Jurkat cells | PMA/ionomycin-induced NF-kB luciferase reporter, luminescence | inhibition, % at 4 µM | actives 0.53% (n = 330,000) | AID 435003; in the data active = inhibition above about 50%
Gli-Sufu block = antagonists of Gli-Sufu signaling; actives 0.74% (n = 340,000); Sufu-KO-LIGHT fibroblasts, Gli luciferase reporter luminescence; inhibition, % at 5 µM;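 active = inhibition above about 55%, limit read from the data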;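 note: 0% = DMSO-treated cells and 100% = wells with medium but no cells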
697 NFkB conf = lowers PMA/ionomycin-induced NF-kB signal in 697 B cells | shares compounds with 697 NFkB inh | 697 B-cell NF-kB luciferase, 16 h | actives 35% (n = 2,000) | inhibition, % at 4 µM; in the data active = inhibition mostly above about 28%, no sharp cut-off; inactive = mostly below about 22%
Starred values were filed as active, the others as inactive.

CN(C)c1cccc(C(=O)N2CCCC(CCC(=O)NCc3ccccc3F)C2)c1 (configuration not stated) was read as 697 NFkB inh -14, Beta apoptosis -1, Mdm2 MdmX PPI 2, Jurkat NFkB inh 10 and Gli-Sufu block 3.
For CCc1ccc(/C=C2/SC(=S)N(CCC(=O)Nc3ccc(C(=O)O)cc3)C2=O)cc1 the results were 697 NFkB inh 77*, Beta apoptosis -9, Mdm2 MdmX PPI 27, Jurkat NFkB inh 13 and 697 NFkB conf 72*.
Screening O=C(CN1c2cccc3cccc(c23)S1(=O)=O)NCCc1ccc(F)cc1 returned 697 NFkB inh 22, Beta apoptosis 0, Mdm2 MdmX PPI 21, Jurkat NFkB inh -6 and Gli-Sufu block 8.
Screening CCC(C)[C@H](N)c1nnc(SCC(=O)c2ccc(Cl)cc2)o1 (some centres not stated) returned 697 NFkB inh 44*, Beta apoptosis -1, Mdm2 MdmX PPI 23, Jurkat NFkB inh 8, Gli-Sufu block 26 and 697 NFkB conf 32*.
O=C(Nc1ccc2oc(-c3ccccc3Cl)nc2c1)c1ncn[nH]1 was read as 697 NFkB inh -288, Beta apoptosis 2, Mdm2 MdmX PPI -173, Jurkat NFkB inh -101, Gli-Sufu block -89 and 697 NFkB conf -194.
Screening COc1cc(-c2noc(C)c2/C=C/c2ccc(C(=O)O)cc2)cc(OC)c1OC returned 697 NFkB inh 37*, Beta apoptosis -5, Mdm2 MdmX PPI -29, Jurkat NFkB inh -20, Gli-Sufu block -16 and 697 NFkB conf 26.
`N#Cc1cnn2c1nc(N1CCOCC1)c1ccccc12` gave 697 NFkB inh 36*, Beta apoptosis -10, Mdm2 MdmX PPI 16, Jurkat NFkB inh -2, Gli-Sufu block -20 and 697 NFkB conf 18.
CCOC(=O)C(NC(C)=O)C(=O)Nc1c(C)cccc1C (configuration not stated) was read as 697 NFkB inh 6, Beta apoptosis -2, Mdm2 MdmX PPI 17, Jurkat NFkB inh -4 and Gli-Sufu block 0.
Screening Cc1ccc(/C=N/Nc2ccc(Cl)c(C(=O)O)c2)s1 returned 697 NFkB inh -298, Beta apoptosis -1, Mdm2 MdmX PPI -164, Jurkat NFkB inh -107, Gli-Sufu block -105 and 697 NFkB conf -39.
For Cn1nc(C(=O)O)c(=O)n(C)c1=O the results were Gli-Sufu block -2.
For COc1ccc(C(=O)N2CCc3ccccc32)cc1S(=O)(=O)N1CCOCC1 the results were 697 NFkB inh 13, Beta apoptosis -1, Mdm2 MdmX PPI 28, Jurkat NFkB inh 0 and Gli-Sufu block 33.
Screening Cc1ccc(N=Nc2cc(C)ccc2N)cc1 returned 697 NFkB inh -326, Beta apoptosis 11, Mdm2 MdmX PPI -166, Jurkat NFkB inh -98, Gli-Sufu block -128 and 697 NFkB conf -157.
O=[N+]([O-])c1ccc(Sc2cc[n+]([O-])c3ccccc23)c([N+](=O)[O-])c1 was read as 697 NFkB inh 37*, Mdm2 MdmX PPI 23, Jurkat NFkB inh 28, Gli-Sufu block -1 and 697 NFkB conf 50*.
For Cc1cc(C(=O)C(C(c2ccccc2)N2CCOCC2)N2CCOCC2)ccc1Cl (configuration not stated) the results were Gli-Sufu block 6.
`O=C(CCCN1C(=O)/C(=C/c2ccccc2Cl)SC1=S)NNC(=O)c1ccc(Cl)cc1Cl` gave 697 NFkB inh 60*, Beta apoptosis -3, Mdm2 MdmX PPI 46, Jurkat NFkB inh 27, Gli-Sufu block 26 and 697 NFkB conf 39*.
`Nc1ccc(N=Nc2ccccc2)cc1[N+](=O)[O-]` gave Gli-Sufu block -41.
`COC(C[C@@H](O)CC(=O)[C@H](C)OCc1ccccc1)OC` gave 697 NFkB inh 24, Mdm2 MdmX PPI 15, Jurkat NFkB inh 1 and Gli-Sufu block -6.
Screening COc1ccc(CN2CCC(C(=O)Nc3ccc(Oc4cccnc4)cc3)CC2)cc1 returned 697 NFkB inh 9, Beta apoptosis -4, Mdm2 MdmX PPI 16, Jurkat NFkB inh 23 and Gli-Sufu block 32.
CCCc1cc(CNC(=O)C2CCC(=O)N(Cc3ccccc3OC)C2)on1 (configuration not stated) was read as 697 NFkB inh -8, Beta apoptosis -1, Mdm2 MdmX PPI -6, Jurkat NFkB inh -8 and Gli-Sufu block 23.
`COc1cc(C(C(=O)NC2CCCCC2)N(C(=O)c2cnccn2)c2ccccc2)cc(OC)c1OC` (configuration not stated) gave 697 NFkB inh 7, Mdm2 MdmX PPI 19, Jurkat NFkB inh -9 and Gli-Sufu block -8.
CCOc1ccc(NC(=S)N2CCCN(Cc3cc(C)ccc3C)C2)cc1 was read as 697 NFkB inh 8, Beta apoptosis 12, Mdm2 MdmX PPI -9, Jurkat NFkB inh -1 and Gli-Sufu block 3.
`COC(=O)CSc1nnc(-c2sc3ccccc3c2Cl)o1` gave 697 NFkB inh 40*, Beta apoptosis -2, Mdm2 MdmX PPI -27, Jurkat NFkB inh -1, Gli-Sufu block 5 and 697 NFkB conf 43*.
For COc1cc2c(cc1OC)C(=O)N1[C@H]3c4ccccc4OC[C@@H]3[C@H](c3ccccc3)[C@]1(C)C(=O)N2 the results were 697 NFkB inh -156, Beta apoptosis 0, Mdm2 MdmX PPI 28, Jurkat NFkB inh -37 and Gli-Sufu block -2.
Screening Cc1ccc(-n2nc(C)c3c(C)c(CCC(=O)NCC4CCCO4)c(=O)n(C)c32)cc1 (configuration not stated) returned 697 NFkB inh -7, Beta apoptosis 6, Mdm2 MdmX PPI 24, Jurkat NFkB inh -1 and Gli-Sufu block 9.
C#CCN1C(=O)C(O)(CC(=O)/C=C/c2ccco2)c2ccccc21 (configuration not stated) was read as 697 NFkB inh -1, Beta apoptosis -4, Mdm2 MdmX PPI -28, Jurkat NFkB inh 8 and Gli-Sufu block -3.
For O=C(/C=C/c1ccc(O)c(O)c1)c1ccccc1O the results were 697 NFkB inh -276, Beta apoptosis -3, Mdm2 MdmX PPI -74, Jurkat NFkB inh -18, Gli-Sufu block 12 and 697 NFkB conf -180.
`CC(C)c1cc(=O)oc2c3c4c(cc12)CCCN4CCC3` gave 697 NFkB inh -11, Beta apoptosis -65, Mdm2 MdmX PPI -22, Jurkat NFkB inh 1 and Gli-Sufu block -4.
For Cn1c(=O)cc(Nc2ccccc2)c2c(=O)n(-c3ccccc3)c(=O)n(-c3ccccc3)c21 the results were 697 NFkB inh 43*, Beta apoptosis -1, Mdm2 MdmX PPI 9, Jurkat NFkB inh -7, Gli-Sufu block 12 and 697 NFkB conf 32*.
Screening COc1cccc(CN2CCN(c3nc4nonc4nc3N3CCCCC3)CC2=O)c1 returned 697 NFkB inh 6, Beta apoptosis 3, Mdm2 MdmX PPI -10, Jurkat NFkB inh -6 and Gli-Sufu block 7.
